According to PubChem BioAssay AID720517 (National Center for Advancing Translational Sciences (NCATS), 2013):
Inconclusive results are not listed. A number with no mark means an inactive call. The call rests on the fitted dose curve; in most records, active means well fitted activation curve with a large enough effect; inconclusive means small, poorly fitted or top-dose-only effect; inactive means flat fitted curve, though single readings scatter.

Experiment: qHTS for Inhibitors of Cell Surface uPA Generation: FP59 Counterscreen for Cherry-picked Compounds; further: 0% is about no effect
Details: FP59 anthrax toxin cytotoxicity counterscreen, cells; series mostly up to 115 µM; activity (protection from FP59): at the top concentration

Structure (SMILES) | activity (protection from FP59) [%]
CC1CC(C)CN(CCCNC(=O)CN2C(=O)CSc3ccc(S(=O)(=O)N4CCOCC4)cc32)C1 (stereo not given) | -0.379
COc1cc(C2NC(=O)NC(C)=C2C(=O)OCC2CCCCC2)ccc1O (stereo not given) | -0.645
CCOc1ccc(NC(=S)N2CCC(c3ccc(C)cc3)C2)cc1 (stereo not given) | -1.14
COc1ccc(C2=NOC(CNC(N)=S)C2)cc1 (stereo not given) | -1.38
CCN(CC)CCCn1c2c(c(SCC(=O)Nc3cccc4ccccc34)nc1=O)CCC2 | -1.61
Cc1ccnc(NC(=O)CCNS(=O)(=O)c2ccc(C)c(C)c2)c1 | -1.33
CCCS(=O)(=O)c1ccc(COC(=O)Cc2ccc([N+](=O)[O-])cc2)cc1 | -0.901
O=C(CCCOc1ccc(Cl)cc1Cl)NCc1ccncc1 | -1.41
Cn1c(=O)n(CC(=O)O)c(=O)c2c1nc1n2CCCN1CCc1ccccc1 | -1.33
NC(=O)c1ccc(NC(=O)CN2CCN(S(=O)(=O)c3ccc4ccccc4c3)CC2)cc1 | 0.185
CCOC(=O)C1(CC2CCCCO2)CCN(Cc2nccn2-c2cccc(C)c2)CC1 (stereo not given) | -0.834
CCc1ccc(NC(=O)Cn2cnc([N+](=O)[O-])c2)cc1 | -0.991
CSc1nc(N)nc2c1ncn2CC(=O)NCC1CCCO1 (stereo not given) | -0.117
COc1cc(CNCCc2ccccc2)cc(Br)c1OCC(=O)Nc1ccccc1C | -0.583
O=[N+]([O-])c1ccc(-c2cn3c(n2)SCC3)cc1 | -1.08
COc1ccc(/C=C/C(=O)Nc2ccccc2Cl)cc1S(=O)(=O)N1CCOCC1 | -0.992
COCc1c(C(=O)Nc2nc(C)cs2)oc2ccccc12 | -1.52
CCN1CCCCC(=N/O)/C(=N/O)CCCC1 | -1.44
O=C(NCCS(=O)(=O)N1CCC2(CC1)OCCO2)c1ccc(F)cc1 | -1.3
N#Cc1cccc(NC(=O)Cn2cnc(S(=O)(=O)N3CCOCC3)c2)c1 | -1.37

Structure (SMILES) | activity (protection from FP59) [%]
CC(C)(C)NC(=O)C(c1cccs1)N(C(=O)c1csnn1)c1ccccc1F (stereo not given) | -1.19
COc1ccccc1CN1CC(C(=O)NCc2cccc(C)n2)CCC1=O (stereo not given) | -0.85
Cc1cc(C)cc(S(=O)(=O)c2cn(C)c3cc(N4CCN(C)CC4)c(F)cc3c2=O)c1 | -1.55
C=CC[n+]1c(/C=C/c2ccc(OC(C)=O)c(OC)c2)ccc2ccccc21 | -1.44
OCC1CCCCN1CC(O)COC(c1ccc(F)cc1)c1ccc(F)cc1 (stereo not given) | -1.2
Cn1cccc1Cc1nnc(SCC(=O)Nc2ccc3c(c2)OCCO3)n1-c1ccc(F)cc1 | -1.19
O=C(CSc1nncs1)NC(=O)NCc1ccco1 | -1.2
CC(C)NC(=O)CN1CCC(c2nc3ccccc3[nH]2)CC1 | -1.44
CCCCn1c(N)c(N(Cc2ccccc2OC)C(=O)COc2ccc(C)cc2)c(=O)[nH]c1=O | -1.37
O=C1N[C@@H](Cc2c[nH]c3ccccc23)C(=O)N[C@H]1Cc1ccccc1 | -1.34
CCOc1cc(/C=N/Nc2cc(C)nc3ccc(C)cc23)ccc1O | -1.03
O=c1[nH]c2c(s1)C(c1ccc(O)cc1)C1C3CCC(C3)C1S2 (stereo not given) | 0.364
COc1ccc(C(=O)NC(=S)Nc2ccc(NC(=O)c3ccco3)cc2)cc1[N+](=O)[O-] | -1.56
CC(OC(=O)c1cccc(-n2cnnn2)c1)C(=O)Nc1ccc(F)c(F)c1F (stereo not given) | -1.35
Cc1cccc(NC(=O)C2CCCN(S(=O)(=O)c3cccc4cccnc34)C2)c1 (stereo not given) | -1.41
Cc1ccc2cc(C=O)c(Cl)nc2c1 | -1.35
CN(CCO)c1ccc(C(C(=O)c2ccccc2)c2ccc(N(C)CCO)cc2)cc1 | 0.252
CC(=O)NS(=O)(=O)c1ccc(NC(=O)c2cccc(OCc3c(C)noc3C)c2)cc1 | -1.47
O=C(Cc1n[nH]c(=O)c2ccccc12)Nc1cccc(S(=O)(=O)N2CCCCCC2)c1 | 0.793
COc1ccc(N(C(C)C(=O)NN=C2CCCC2)S(C)(=O)=O)cc1 (stereo not given) | -1.4
